biological target: T1, Tyrosine-protein kinase Tec (Homo sapiens) (UniProt P42680); details: at 0.1 µM
T1 sequence (whole entry): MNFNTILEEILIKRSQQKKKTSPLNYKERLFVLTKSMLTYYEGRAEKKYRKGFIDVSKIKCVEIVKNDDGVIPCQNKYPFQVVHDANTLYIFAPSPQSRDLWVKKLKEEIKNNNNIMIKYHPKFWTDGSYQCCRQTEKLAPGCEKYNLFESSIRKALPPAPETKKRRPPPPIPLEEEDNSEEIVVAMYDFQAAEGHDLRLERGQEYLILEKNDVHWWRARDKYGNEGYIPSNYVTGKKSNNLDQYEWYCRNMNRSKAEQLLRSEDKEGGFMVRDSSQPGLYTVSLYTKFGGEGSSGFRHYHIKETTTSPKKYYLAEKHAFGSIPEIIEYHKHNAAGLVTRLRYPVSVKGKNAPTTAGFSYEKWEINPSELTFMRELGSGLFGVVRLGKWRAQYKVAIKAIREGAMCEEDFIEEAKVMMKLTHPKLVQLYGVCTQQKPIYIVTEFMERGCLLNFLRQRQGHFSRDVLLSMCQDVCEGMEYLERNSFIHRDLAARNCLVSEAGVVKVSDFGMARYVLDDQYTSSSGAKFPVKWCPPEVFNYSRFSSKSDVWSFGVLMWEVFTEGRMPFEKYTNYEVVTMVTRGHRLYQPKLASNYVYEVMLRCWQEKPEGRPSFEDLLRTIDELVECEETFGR

Going from CC(C)=Cc1cccc2c1/C(=N/Nc1ccc(S(N)(=O)=O)cc1)C(=O)N2 to O=C1NC(=O)C(c2cccc(Cl)c2)=C1Nc1ccc(O)c(Cl)c1, the inhibition falls from 2.44% to 1.84%.

First: COC(=O)Nc1nc2cc(Oc3cccc(NC(=O)Nc4cc(C(F)(F)F)ccc4F)c3)ccc2[nH]1
Second: CCc1cccc(NC(=O)Nc2ccc(Oc3ccc4nc(NC(=O)OC)[nH]c4c3)cc2)c1
The inhibition of the first is lower: 1.48% for the first, 2.07% for the second.

Compared with Nc1ncnc2occ(-c3ccc(NC(=O)Nc4cc(C(F)(F)F)cc(C(F)(F)F)c4)cc3)c12, Nc1ncnc2occ(-c3ccc(NC(=O)Nc4cccc(C(F)(F)F)c4)cc3)c12 is lower in inhibition: 3.65% for the first, 1.64% for the second.

First: CCn1c(-c2nonc2N)nc2cncc(C(=O)N3CCNCC3)c21
Second: CCn1c(-c2nonc2N)nc2cncc(C(=O)N3CC[C@H](N)C3)c21
The inhibition of the first is higher: 7.87% for the first, 4.37% for the second.

Compared with NC(=O)c1ccc(-c2nc(-c3ccccn3)c(-c3ccc4c(c3)OCO4)[nH]2)cc1, NCc1ccc(-c2nc(-c3ccc(Cl)c(O)c3)c(-c3ccncc3)[nH]2)cc1 is higher in inhibition: 3.16% for the first, 6.38% for the second.

Going from CCn1c(-c2nonc2N)nc2c(C#CC(C)(C)O)nc(CN3CCCC3)cc21 to CCn1c(-c2nonc2N)nc2c(C#CC(C)(C)O)nc(OC[C@@H](N)c3ccccc3)cc21, the inhibition rises from -0.24% to 1.68%.

Compared with N#Cc1c(NC(=O)c2cccc3ccccc23)sc2c1CCCC2, COc1cc2c(cc1Nc1nc(N3CCc4ccccc43)c3cc[nH]c3n1)N(C(=O)CN(C)C)CC2 is higher in inhibition: 2.31% for the first, 2.67% for the second.

Compared with Cc1cc(O)cc(C)c1/C=C/c1cncc(-c2nn[nH]n2)c1, Cc1nnc(-c2ccc(C)c(-c3ccc(C(=O)Nc4cccc(C#N)c4)cc3)c2)o1 is lower in inhibition: 15.1% for the first, 4.05% for the second.

Going from Cc1cccc(-c2n[nH]cc2-c2ccc3ncccc3n2)n1 to Cn1cc(C=C2C(=O)Nc3cccnc32)c2ccccc21, the inhibition rises from 0.76% to 2.46%.

Compared with O=C1NC(=O)C(N2CCc3ccccc32)=C1c1ccc(Cl)cc1, O=C1NC(=O)C(c2ccc(Cl)cc2)=C1Nc1ccc(Cl)c(C(=O)O)c1 is lower in inhibition: 6.1% for the first, -1.66% for the second.

Going from CCn1c(-c2nonc2N)nc2ccncc21 to CCn1c(-c2nonc2N)nc2c(N3CCCC3)nccc21, the inhibition falls from 2.56% to -1.85%.

Compared with COc1ccc(-c2nn3ncccc3c2-c2ccnc(Nc3ccc(Cl)c(C(F)(F)F)c3)n2)cc1, COc1cccc(-n2ncc3c(N/N=C/c4cccc(F)c4)ncnc32)c1 is lower in inhibition: 1.4% for the first, -1.33% for the second.

Compared with CS(=O)(=O)CCNCc1ccc(-c2ccc3ncnc(Nc4ccc(OCc5ccccc5)c(Cl)c4)c3c2)o1, CS(=O)(=O)CCNCc1nc(-c2ccc3ncnc(Nc4ccc(F)c(Cl)c4)c3c2)cs1 is higher in inhibition: -0.91% for the first, 3.79% for the second.

Going from Cc1ccc(NC(=O)c2ccnc(N3CCCC3)c2)cc1-c1ccc(C(=O)NCC2CC2)cc1 to CCCN1CCC=C(c2ccc(Nc3nc(Nc4ccccc4C(N)=O)c4cc[nH]c4n3)c(C)c2)C1, the inhibition rises from 0.49% to 6.08%.

First: CN(C)c1cc2c(Nc3ccc4nc(Cc5ccccc5)[nH]c4c3)ncnc2cn1
Second: CC(=O)Nc1cccc(C#Cc2cncnc2Nc2ccc(OCc3cccc(F)c3)c(Cl)c2)n1
The inhibition of the first is higher: 5.94% for the first, -0.56% for the second.

Going from O=C1NC(=O)C(c2ccccc2Cl)=C1Nc1cccc(O)c1 to O=C1Nc2ccc(C(=O)c3ccco3)cc2C1=Cc1cc(Cl)c(O)c(Cl)c1, the inhibition falls from 3.78% to 3.56%.

Compared with COc1ccccc1Nc1ncc(-c2ccccc2)o1, COc1ccc(-c2coc3ncnc(N)c23)cc1 is higher in inhibition: 2.21% for the first, 3.6% for the second.

biological target: T1, Tyrosine-protein kinase Tec (Homo sapiens); details: at 1 µM

First: CC(C)=Cc1cccc2c1/C(=N/Nc1ccc(S(N)(=O)=O)cc1)C(=O)N2
Second: O=C1NC(=O)C(c2cccc(Cl)c2)=C1Nc1ccc(O)c(Cl)c1
The inhibition of the first is higher: 10.1% for the first, 1.44% for the second.

Going from COC(=O)Nc1nc2cc(Oc3cccc(NC(=O)Nc4cc(C(F)(F)F)ccc4F)c3)ccc2[nH]1 to CCc1cccc(NC(=O)Nc2ccc(Oc3ccc4nc(NC(=O)OC)[nH]c4c3)cc2)c1, the inhibition rises from 2.64% to 3.91%.

First: Nc1ncnc2occ(-c3ccc(NC(=O)Nc4cc(C(F)(F)F)cc(C(F)(F)F)c4)cc3)c12
Second: Nc1ncnc2occ(-c3ccc(NC(=O)Nc4cccc(C(F)(F)F)c4)cc3)c12
The inhibition of the first is higher: 6.33% for the first, 5.89% for the second.

Compared with CCn1c(-c2nonc2N)nc2cncc(C(=O)N3CCNCC3)c21, CCn1c(-c2nonc2N)nc2cncc(C(=O)N3CC[C@H](N)C3)c21 is lower in inhibition: 7.17% for the first, 3.68% for the second.

Going from NC(=O)c1ccc(-c2nc(-c3ccccn3)c(-c3ccc4c(c3)OCO4)[nH]2)cc1 to NCc1ccc(-c2nc(-c3ccc(Cl)c(O)c3)c(-c3ccncc3)[nH]2)cc1, the inhibition rises from 2.63% to 33%.

Going from CCn1c(-c2nonc2N)nc2c(C#CC(C)(C)O)nc(CN3CCCC3)cc21 to CCn1c(-c2nonc2N)nc2c(C#CC(C)(C)O)nc(OC[C@@H](N)c3ccccc3)cc21, the inhibition rises from 1.81% to 6.92%.

First: N#Cc1c(NC(=O)c2cccc3ccccc23)sc2c1CCCC2
Second: COc1cc2c(cc1Nc1nc(N3CCc4ccccc43)c3cc[nH]c3n1)N(C(=O)CN(C)C)CC2
The inhibition of the first is lower: 3.43% for the first, 7.6% for the second.

Compared with Cc1cc(O)cc(C)c1/C=C/c1cncc(-c2nn[nH]n2)c1, Cc1nnc(-c2ccc(C)c(-c3ccc(C(=O)Nc4cccc(C#N)c4)cc3)c2)o1 is lower in inhibition: 65% for the first, 3.86% for the second.

Going from Cc1cccc(-c2n[nH]cc2-c2ccc3ncccc3n2)n1 to Cn1cc(C=C2C(=O)Nc3cccnc32)c2ccccc21, the inhibition rises from 1.51% to 8.75%.

First: O=C1NC(=O)C(N2CCc3ccccc32)=C1c1ccc(Cl)cc1
Second: O=C1NC(=O)C(c2ccc(Cl)cc2)=C1Nc1ccc(Cl)c(C(=O)O)c1
The inhibition of the first is higher: 9.11% for the first, -1.1% for the second.

Going from CCn1c(-c2nonc2N)nc2ccncc21 to CCn1c(-c2nonc2N)nc2c(N3CCCC3)nccc21, the inhibition falls from 3.46% to -3.76%.

Compared with COc1ccc(-c2nn3ncccc3c2-c2ccnc(Nc3ccc(Cl)c(C(F)(F)F)c3)n2)cc1, COc1cccc(-n2ncc3c(N/N=C/c4cccc(F)c4)ncnc32)c1 is higher in inhibition: 1.86% for the first, 2.09% for the second.

Going from CS(=O)(=O)CCNCc1ccc(-c2ccc3ncnc(Nc4ccc(OCc5ccccc5)c(Cl)c4)c3c2)o1 to CS(=O)(=O)CCNCc1nc(-c2ccc3ncnc(Nc4ccc(F)c(Cl)c4)c3c2)cs1, the inhibition rises from 0.89% to 9.13%.

Going from Cc1ccc(NC(=O)c2ccnc(N3CCCC3)c2)cc1-c1ccc(C(=O)NCC2CC2)cc1 to CCCN1CCC=C(c2ccc(Nc3nc(Nc4ccccc4C(N)=O)c4cc[nH]c4n3)c(C)c2)C1, the inhibition rises from 3.83% to 8.24%.

Compared with CN(C)c1cc2c(Nc3ccc4nc(Cc5ccccc5)[nH]c4c3)ncnc2cn1, CC(=O)Nc1cccc(C#Cc2cncnc2Nc2ccc(OCc3cccc(F)c3)c(Cl)c2)n1 is lower in inhibition: 11.9% for the first, 0.51% for the second.

Compared with O=C1NC(=O)C(c2ccccc2Cl)=C1Nc1cccc(O)c1, O=C1Nc2ccc(C(=O)c3ccco3)cc2C1=Cc1cc(Cl)c(O)c(Cl)c1 is higher in inhibition: 4.55% for the first, 9.55% for the second.

First: COc1ccccc1Nc1ncc(-c2ccccc2)o1
Second: COc1ccc(-c2coc3ncnc(N)c23)cc1
The inhibition of the first is higher: 7.28% for the first, 5.59% for the second.
